Whole data set: some 13,000 compounds, median “IFI” near 4, cut for the highest 2% near 17. The full list was thinned out, with the highest values kept by preference.
Assay: GSK_TCMDC: Inhibition Frequency Index (IFI). The number of non-kinase HTS assays where a compound showed > 50 % inhibition, expressed as a percentage of the number of such assays in which the compound was tested
Assay type: functional

Going from `Nc1nc(N)c2c3c(ccc2n1)NCCC3` to `Cc1nc2nc(N)nc(N)c2c(C)c1Cc1ccc([N+](=O)[O-])cc1`, the IFI falls from 2.48% to 1.6%.

First: COc1ccc(CNCc2ccc(-c3ccc(-c4nc5cccc(C)c5[nH]4)cc3)cc2)cc1
Second: COc1ccc(CNCc2cccc(-c3ccc(-c4nc5cccc(C)c5[nH]4)s3)c2)cc1
The IFI of the first is higher: 13.1% for the first, 10.4% for the second.

First: O=C(Cn1cc(C(F)(F)F)cc(Cl)c1=O)N1CCN(S(=O)(=O)c2ccc(Cl)cc2)CC1
Second: COc1ccc(NS(=O)(=O)c2ccc(C(=O)Nc3ccc(C(F)(F)F)cc3)cc2)cc1N1CCN(CC2CC2)CC1
The IFI of the first is lower: 0% for the first, 2.1% for the second.

Going from `CCCNCc1ccc(-c2ccc(CN(CCOC)C(=O)CCC(=O)c3ccc(OC)c(F)c3)cc2)nc1` to `CCCN1CCN(c2cc(S(=O)(=O)Nc3ccc(C(=O)NCc4cccc(C(F)(F)F)c4)cc3)ccc2OC)CC1`, the IFI rises from 0.7% to 24.1%.

First: O=C(Nc1cccc(F)c1)N[C@H]1CCN(CCCCCNC(=O)C2CC2c2ccc(Cl)c(Cl)c2)C1 (stereo partly specified)
Second: O=C(Nc1cccc(F)c1)NC1CCN(CCCCCNC(=O)C2CC2c2ccc(Cl)c(Cl)c2)CC1 (stereo unspecified)
The IFI of the first is higher: 19.4% for the first, 11.5% for the second.

Compared with `O=C(Nc1cc(F)cc(F)c1)N[C@H]1CCN(CCCCCNC(=O)C2CC2c2ccc(Cl)c(Cl)c2)C1` (stereo partly specified), `O=C(Nc1ccc(F)c(C(F)(F)F)c1)N[C@H]1CCN(CCCCCNC(=O)C2CC2c2ccc(Cl)c(Cl)c2)C1` (stereo partly specified) is higher in IFI: 13.6% for the first, 15.9% for the second.

Compared with `O=C(Nc1ccc(C(F)(F)F)cc1)NC1CCN(CCCCCNC(=O)C2CC2c2ccc(Cl)c(Cl)c2)CC1` (stereo unspecified), `O=C(Nc1ccc(Cl)cc1)NC1CCN(CCCCCNC(=O)C2CC2c2ccc(Cl)c(Cl)c2)CC1` (stereo unspecified) is lower in IFI: 11.1% for the first, 10.2% for the second.

First: O=C(Nc1ccc(F)c(C(F)(F)F)c1)NC1CCN(CCCCCNC(=O)C2CC2c2ccc(Cl)c(Cl)c2)CC1 (stereo unspecified)
Second: O=C(Nc1ccc(Cl)c(C(F)(F)F)c1)NC1CCN(CCCCCNC(=O)C2CC2c2ccc(Cl)c(Cl)c2)CC1 (stereo unspecified)
The IFI of the first is higher: 18.5% for the first, 17.1% for the second.

Going from `O=C(Nc1ccc(Cl)c(C(F)(F)F)c1)N[C@H]1CCN(CCCCCNC(=O)C2CC2c2ccc(Cl)c(Cl)c2)C1` (stereo partly specified) to `O=C(NCCCCN1CCC(c2ccc3c(c2OCCCO)CCCC3)CC1)c1ccc(-c2ccc(C(F)(F)F)cc2)c(CO)c1`, the IFI falls from 12.2% to 10.1%.

First: COc1ccc(-c2cnc3ccc(NCCCO)nn23)cc1OC
Second: COc1ccc(-c2nc3cccnc3n2CC(=O)Nc2c(C)cc(C)cc2C)c(OC)c1
The IFI of the first is higher: 6.77% for the first, 5.56% for the second.

Compared with `N=C1N=C(N)NCN1OCc1ccc(Cl)c(Cl)c1`, `CC1(C)NC(N)=NC(=N)N1OCCOc1cccc(C(F)(F)F)c1` is higher in IFI: 0.72% for the first, 3.7% for the second.

Going from `Cc1[nH]c(C)c(-c2ccc(OCc3cc(C(F)(F)F)cc(C(F)(F)F)c3)nc2)c(=O)c1Br` to `CC(C)(C)c1ccc2[nH]c(-c3ccc(/C=C/C(=O)NCc4cccc(C(F)(F)F)c4)cc3)nc2c1`, the IFI falls from 5.36% to 2.9%.

Going from `Cc1cccc2nc(-c3cccc(-c4cccc(CN5CCCC5CN)c4)c3)[nH]c12` (stereo unspecified) to `COc1ccccc1NC(=O)Nc1cccc(-c2cccc(-c3nc4cccc(C)c4[nH]3)c2)c1`, the IFI falls from 4.95% to 3.03%.

Compared with `Cc1nn(-c2cccc(C(F)(F)F)c2)c2sc(C(=O)NC3CCN(C(C)C)CC3)cc12`, `COc1ccc(NS(=O)(=O)c2cccc(C(=O)Nc3ccc(C(F)(F)F)cc3)c2)cc1N1CCN(CC(C)C)CC1` is lower in IFI: 10% for the first, 2.84% for the second.

Going from `CCCCN(CCCC)CCCCNc1c2ccc(Cl)cc2nc2ccc(OC)cc12` to `CCCCNc1nc(NCCCC)c2c(C)c(Cc3ccccc3)c(NCCCC)nc2n1`, the IFI rises from 6.87% to 16.1%.

Compared with `CC1(C)NC(N)=NC(=N)N1OCCCCOc1ccccc1`, `CC1(C)NC(N)=NC(=N)N1OCCOc1ccc(Cc2ccccc2)cc1` is higher in IFI: 2.17% for the first, 4.41% for the second.

Going from `N=C1N=C(N)NC2(CCCCC2)N1OCCOc1ccc(Cc2ccccc2)cc1` to `N=C1N=C(N)NC2(CCCCC2)N1OCCCOc1cccc2ccccc12`, the IFI falls from 27.6% to 9.16%.

First: CCCc1cc(C(C)=O)ccc1OCCCON1C(=N)N=C(N)NC1(C)C
Second: CCCc1cc(OCCCOc2ccccc2)ccc1OCCCON1C(=N)N=C(N)NC1(C)C
The IFI of the first is lower: 3.68% for the first, 21.1% for the second.

First: c1cc(-c2ccc(CNC3CCOCC3)cc2)cc(-c2nc3ccccc3[nH]2)c1
Second: c1ccc2[nH]c(-c3ccc(-c4ccc(CNCC5CCCO5)cc4)s3)nc2c1 (stereo unspecified)
The IFI of the first is lower: 0.97% for the first, 6.86% for the second.

Compared with `c1ccc2c(CNCCCCCCNCc3c(OCC4CC4)ccc4ccccc34)c(OCC3CC3)ccc2c1`, `CCOc1ccc2ccccc2c1CNCCCCCCNCc1c(OCC)ccc2ccccc12` is lower in IFI: 18.7% for the first, 13% for the second.

Going from `C#CCCOc1ccc2ccccc2c1CNCCCCCCNCc1c(OCCC#C)ccc2ccccc12` to `C#CCOc1ccc2ccccc2c1CNCCCCCCNCc1c(OCC#C)ccc2ccccc12`, the IFI rises from 12.8% to 14.1%.

Compared with `CCCOc1ccc2ccccc2c1CNCCCCCCNCc1c(OCCC)ccc2ccccc12`, `CCCCCCOc1ccc2ccccc2c1CNCCCCCCNCc1c(OCCCCCC)ccc2ccccc12` is higher in IFI: 17.6% for the first, 22.8% for the second.

First: C/C=C/COc1ccc2ccccc2c1CNCCCCCCCCNCc1c(OC/C=C/C)ccc2ccccc12
Second: C=CCOc1ccc2ccccc2c1CNCCCCCCNCc1c(OCC=C)ccc2ccccc12
The IFI of the first is lower: 16.6% for the first, 19.6% for the second.

Going from `CCCCCCCCNCc1c(O)ccc2ccccc12` to `Oc1ccc2ccccc2c1CNCCC1CCCCC1`, the IFI falls from 7.69% to 2.96%.

Going from `N#Cc1ccc(-c2ccc(C(=O)NCCCCN3CCC(c4ccc5c(c4OCC(N)=O)CCCC5)CC3)cc2)cc1` to `O=C(Nc1ccccc1)N(Cc1ccc(-c2ccc(CNC3CCCC3)cc2)cc1)C1CCN(Cc2ccccc2)CC1`, the IFI rises from 3.54% to 4.9%.

Going from `N=C(N)Nc1nc(-c2ccc(NC(=N)N3CCC[C@H]3CN3CCCC3)cc2)cs1` to `CCC(C)c1ccc(NC(=O)c2ccc(S(=O)(=O)Nc3ccc(OC)c(N4CCN(CC5CC5)CC4)c3)cc2)cc1` (stereo unspecified), the IFI rises from 2.17% to 13.6%.

Compared with `COc1ccccc1/C=C/C(=O)NC1CCC(CCN2CCc3ccc(-c4cc(C)no4)cc3CC2)CC1` (stereo unspecified), `COc1ccc(S(=O)(=O)Nc2ccc(C(=O)NCc3ccccc3C(F)(F)F)cc2)cc1N1CCN(CC2CC2)CC1` is higher in IFI: 3.88% for the first, 19.4% for the second.

First: Nc1c2ccccc2nc2ccc(Cl)cc12
Second: Cc1ccc(NC(=N)Nc2ncccc2OCc2c(F)cccc2Cl)cc1
The IFI of the first is lower: 9.03% for the first, 22% for the second.

Compared with `Cc1noc(C)c1-c1cccc(CNCc2cccc(-c3cccc(-c4nc5ccccc5[nH]4)c3)c2)c1`, `O=C(Nc1ccccc1)N(Cc1cccc(-c2cccc(CNCCc3ccccc3)c2)c1)C1CCN(Cc2ccccc2)CC1` is higher in IFI: 3.92% for the first, 12.3% for the second.

First: COc1cc(CN/C(=N/c2ccc(-c3ccccc3)cc2)Nc2ccc(C#N)cc2O)cc(OC)c1
Second: O=C(CCc1c[nH]cn1)Nc1ccc(-c2ccc(-c3nc4cc(F)ccc4[nH]3)cc2)cc1
The IFI of the first is lower: 1.46% for the first, 6.48% for the second.

`CCOc1cc2ncnc(Nc3ccc(OCc4c(F)cccc4F)c(OC)c3)c2cc1OCC` and `CCOc1cc2ncnc(Nc3ccc(OCc4c(Cl)cccc4Cl)c(OC)c3)c2cc1OCC` are the same in IFI: 0% for the first, 0% for the second.

First: COc1ccc(NS(=O)(=O)c2ccc(C(=O)Nc3ccc(OC(F)(F)F)cc3)cc2)cc1N1CCN(CC2CC2)CC1
Second: CCCCN1CCN(c2cc(NS(=O)(=O)c3ccc(C(=O)Nc4ccc(C(F)(F)F)cc4)cc3)ccc2OC)CC1
The IFI of the first is higher: 8.49% for the first, 3.97% for the second.

Going from `COc1ccc(S(=O)(=O)Nc2ccc(C(=O)NCc3ccc(C(F)(F)F)cc3)cc2)cc1N1CCN(CC2CC2)CC1` to `CCCCN1CCN(c2cc(NS(=O)(=O)c3cccc(C(=O)Nc4ccc(C(F)(F)F)cc4)c3)ccc2OC)CC1`, the IFI falls from 20% to 3.55%.

Source: ChEMBL document CHEMBL1157539, “Thousands of chemical starting points for antimalarial lead identification” (Nature, 2010)
